# From PubChem BioAssay (NCATS)
# The source made the active and inactive calls. The call rests on the fitted dose curve; in most records, active means well fitted curve in the direction sought with a large enough effect; inconclusive means small, poorly fitted or top-dose-only effect, or effect the other way, or another doubt; inactive means no such curve, though single readings can be large or run the other way.
# Experiment: Inducers of the Endoplasmic Reticulum Stress Response (ERSR) in human glioma: Validation (AID 504836)
# Details: human glioma cells, ER stress response reporter; series mostly up to 38.3 µM
# In short: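 Stably transfected U87-MG human glioma cells carrying a GRP78-based luminescent sensor were seeded at 1000 cells/well, pin-dosed with compounds and incubated 16 h. Luciferase reagent was then added, and end-point luminescence was read after 10 min at room temperature.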
row,Structure (SMILES),outcome
1,O=C(O)CN(CCOCCOCCN(CC(=O)O)CC(=O)O)CC(=O)O,inactive
2,Nc1c2c(nc3ccccc13)CCCC2,inactive
3,Cc1cc(C(C)(C)C)cc(C)c1CC1=NCCN1,inactive
4,COc1ccc2c(c1OC)C(=O)O[C@@H]2[C@H]1c2c(cc3c(c2OC)OCO3)CCN1C,inactive
5,Clc1ccc(Cn2c(CN3CCCC3)nc3ccccc32)cc1,inactive
6,CC(C)(C)c1ccc(C(=O)CCCN2CCC(OC(c3ccccc3)c3ccccc3)CC2)cc1,inactive
7,Cn1c(=O)c2c(ncn2C)n(C)c1=O,inactive
8,C#CCN(C)Cc1ccccc1,inactive
9,COCCOC(=O)C1=C(C)NC(C)=C(C(=O)OC/C=C/c2ccccc2)C1c1cccc([N+](=O)[O-])c1 (stereo not given),inactive
10,CC(C)COCC(CN(Cc1ccccc1)c1ccccc1)N1CCCC1 (stereo not given),inactive
11,O=C1N(c2ccccc2)c2ccccc2C1(Cc1ccncc1)Cc1ccncc1,inactive
12,O=C(CCCN1CCC(O)(c2cccc(C(F)(F)F)c2)CC1)c1ccc(F)cc1,inactive
13,CN1Cc2c(N)cccc2C(c2ccccc2)C1 (stereo not given),inactive
14,c1cnc(N2CCN(Cc3ccc4c(c3)OCO4)CC2)nc1,inactive
15,O=C1CC2(CCCC2)CC(=O)N1CCCCN1CCN(c2ncccn2)CC1,inactive
16,CCCn1cnc2c1c(=O)n(CCCCC(C)=O)c(=O)n2C,inactive
17,CN(C)C(=O)Oc1cccc([N+](C)(C)C)c1,inactive
18,Cc1cc(C)c(/C=C2\C(=O)Nc3ccccc32)[nH]1,inactive
19,CCN(CC)CC(=O)Nc1c(C)cccc1C,inactive
20,CCOC(=O)Nc1ccc(NCc2ccc(F)cc2)nc1N,inactive
